Measurements: the supplement of paper PMC13380429
Structures can show the parent of a compound that is named as a salt.

Tests used:
[1] = system: Vero E6 infected with SARS-CoV-2; experiment: morphology score (similarity to uninfected cells); higher = more like uninfected cells; details: 24 h
[2] = system: Vero E6 infected with SARS-CoV-2; experiment: SARS-CoV-2 infection rate relative to infected DMSO; higher = more infection, active = 60 or less; details: 24 h

Compound | morphology score [1] | SARS-CoV-2 infection rate [2]
CC1=C(CC(=O)O)c2cc(F)ccc2/C1=C\c1ccc(S(C)(=O)=O)cc1 [exisulind] (10 µM) | 0.0955 | 109% (inactive)
CCN(CC)CC#CCOC(=O)C(O)(c1ccccc1)C1CCCCC1 (stereo not drawn) [oxybutynin] (10 µM) | 0.299 | 98% (inactive)
Cc1occc(=O)c1[O-].Cc1occc(=O)c1[O-].[O]=[V+2] [bis(maltolato)oxovanadium(IV)] (10 µM) | -0.461 | 106% (inactive)
CCC(CC)Nc1cc(C)nc(Oc2c(C)cc(C)cc2C)c1C (10 µM) | 0.248 | 100% (inactive)
COc1ccc(Nc2ccn(-c3ccccc3)n2)cc1 (10 µM) | 0.166 | 87.5% (inactive)
CN(CCOc1ccc(NS(C)(=O)=O)cc1)CCc1ccc(NS(C)(=O)=O)cc1 [dofetilide] (10 µM) | 0.059 | 112% (inactive)
COc1c2occc2c(OC)c2c(=O)cc(C)oc12 [khellin] (10 µM) | -0.102 | 109% (inactive)
CCCC[C@]1(CC)CS(=O)(=O)c2cc(CNC(CC(=O)O)CC(=O)O)c(OC)cc2[C@@H](c2ccccc2)N1 (10 µM) | 0.0912 | 90.5% (inactive)
CC1COc2c(N3CCN(C)CC3)c(F)cc3c(=O)c(C(=O)O)cn1c23 (stereo not drawn) [ofloxacin] (10 µM) | 0.0901 | 104% (inactive)
COC(=O)c1cc(OC)c2c(c1-c1c(C(=O)OC)cc(OC)c3c1OCO3)OCO2 [bifendate] (10 µM) | 0.0714 | 108% (inactive)
CC(=O)OCC1=C(C(=O)O)N2C(=O)[C@@H](NC(=O)CCCC(N)C(=O)O)C2SC1 (stereo partly drawn) [cephalosporin-c-zn] (10 µM) | 0.00489 | 97% (inactive)
O=C(NOCC1CC1)c1ccc(F)c(F)c1Nc1ccc(I)cc1Cl (10 µM) | 0.0812 | 100% (inactive)
N=c1ccn2c(n1)O[C@H]1[C@H](O)[C@@H](CO)O[C@H]12 [Cyclocytidine HCl] (0.833333 µM) | -0.127 | 114% (inactive)
C/C=C/C=C/C(=O)O [sorbic-acid] (10 µM) | -0.0925 | 101% (inactive)
CC(C)(C)C(=O)CN1C(=O)[C@H](NC(=O)Nc2cccc(C(=O)O)c2)CN(C2CCCCC2)c2ccccc21 [nastorazepide] (10 µM) | -0.0136 | 104% (inactive)
CO/N=C(\C(=O)N[C@@H]1C(=O)N2C(C(=O)O)=C(CSc3nc(=O)c(O)nn3C)CS[C@H]12)c1csc(N)n1 [ceftriaxone] (10 µM) | -0.108 | 112% (inactive)
N#Cc1ccc(N2N=C3c4ccc(C(=O)O)cc4CC[C@@H]3[C@@H]2C2CCCC2)cc1Cl (10 µM) | -0.174 | 108% (inactive)
COc1cc2ncnc(Nc3cccc(Cl)c3F)c2cc1OC(=O)N1CCN(C)C[C@H]1C (10 µM) | -0.178 | 114% (inactive)
Cn1nc(-c2cccc(F)c2)n(C)c1=S [suritozole] (10 µM) | 0.141 | 101% (inactive)
Nc1ncnc2c1ncn2C1CCCO1 (stereo not drawn) (10 µM) | 0.029 | 103% (inactive)
COc1cc2ncnc(Nc3cccc(Cl)c3)c2cc1OC [tyrphostin-AG-1478] (10 µM) | -0.318 | 118% (inactive)
CCN(CC)C(=O)N[C@H]1C=C2c3cccc4[nH]cc(c34)C[C@H]2N(C)C1 [lisuride] (10 µM) | -0.111 | 110% (inactive)
COc1cc2c(cc1OC)CN(C(=O)[C@@H](NCc1ccncc1)C(C)(C)C)CC2 (10 µM) | -0.115 | 105% (inactive)
C[C@]12CCC(=O)C=C1CC[C@@H]1[C@@H]2CC[C@@]2(C)[C@H]1CC[C@]2(C)O [17-alpha-Methyltestosterone] (10 µM) | 0.0827 | 108% (inactive)
CC(C)NCC(O)COc1cccc2ccccc12 (stereo not drawn) [propranolol] (10 µM) | 0.148 | 103% (inactive)
O=C(c1cccc(Cl)c1F)N1CCN(Cc2cccc(Nc3nccs3)n2)CC1 (0.833333 µM) | 0.202 | 107% (inactive)
O=C(c1ccc(Nc2nccc(-c3cc4ccccc4s3)n2)cc1)N1CCC(N2CCCC2)CC1 (0.833333 µM) | 0.629 | 56% (active)
Cc1cc(C)cc(OCC2CNC(=O)O2)c1 (stereo not drawn) [metaxalone] (10 µM) | 0.134 | 97% (inactive)
COc1cc2c(cc1OC)C(=O)C(CC1CCN(Cc3ccccc3)CC1)C2 (stereo not drawn) [donepezil] (10 µM) | 0.153 | 100% (inactive)
